# According to PubChem BioAssay (NCATS):
# Where “and” joins values, the source holds several entries; their conditions need not be identical. Equal values may be shown once. Inconclusive results are not listed. Where a call stands in place of a potency, no number is given. Calls of active or inactive are those of the source. Unless noted, the call rests on the fitted dose curve; in most records, active means well fitted curve in the direction sought with a large enough effect; inconclusive means small, poorly fitted or top-dose-only effect, or another doubt; inactive means no such curve, though single readings can be large; an effect the other way counts as inactive or inconclusive.
# How the values were obtained:
# [1] = molecular target: DNA dC->dU-editing enzyme APOBEC-3G (Homo sapiens) (UniProt Q9HC16); test: qHTS for inhibitors of Vif-A3G interactions: Validation (AID 588379)
# Sequence of DNA dC->dU-editing enzyme APOBEC-3G (Homo sapiens) (Q9HC16 whole entry, looked up): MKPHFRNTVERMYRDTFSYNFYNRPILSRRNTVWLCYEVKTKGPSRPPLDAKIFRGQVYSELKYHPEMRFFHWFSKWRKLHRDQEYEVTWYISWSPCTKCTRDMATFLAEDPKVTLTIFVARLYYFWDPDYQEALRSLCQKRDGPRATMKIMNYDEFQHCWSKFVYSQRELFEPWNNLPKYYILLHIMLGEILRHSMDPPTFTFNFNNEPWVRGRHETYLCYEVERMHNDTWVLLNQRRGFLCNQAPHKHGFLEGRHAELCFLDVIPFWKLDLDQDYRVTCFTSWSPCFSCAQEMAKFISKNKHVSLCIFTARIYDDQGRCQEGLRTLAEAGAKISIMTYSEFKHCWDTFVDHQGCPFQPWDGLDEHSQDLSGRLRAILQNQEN
# How it was run: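 HeLa cells stably expressing Vif and A3G-eYFP, 700 cells/well, incubated overnight at 37 deg C, then exposed to compound overnight at 37 deg C. Inhibition of Vif-mediated degradation read as increased yellow fluorescence (Ex 488/Em 500-530) by laser-scanning cytometry.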
# [2] = Confirmation and Secondary Assay for Modulators of Hemoglobin Beta Chain Splicing at IVS2 705 locus (AID 930);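 further: HeLa cells stably expressing the EGFP-705 splicing reporter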
# How it was run: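 HeLa cells stably carrying EGFP interrupted by mutant beta-globin IVS2-705 intron (CMV-driven) were seeded at 500 cells/well, treated next day with compound for 2 days at 37C; corrected splicing restores EGFP, read as total peak GFP intensity per well.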
# [3] = molecular target: Cytochrome P450 2C9 (Homo sapiens) (UniProt P11712); test: qHTS Assay for Inhibitors and Substrates of Cytochrome P450 2C9 (AID 883); further: nearly all actives have a fitted effect of over 60% in size; further: potency means the concentration at half of the fitted maximal effect
# Sequence of Cytochrome P450 2C9 (Homo sapiens) (P11712 whole entry, looked up): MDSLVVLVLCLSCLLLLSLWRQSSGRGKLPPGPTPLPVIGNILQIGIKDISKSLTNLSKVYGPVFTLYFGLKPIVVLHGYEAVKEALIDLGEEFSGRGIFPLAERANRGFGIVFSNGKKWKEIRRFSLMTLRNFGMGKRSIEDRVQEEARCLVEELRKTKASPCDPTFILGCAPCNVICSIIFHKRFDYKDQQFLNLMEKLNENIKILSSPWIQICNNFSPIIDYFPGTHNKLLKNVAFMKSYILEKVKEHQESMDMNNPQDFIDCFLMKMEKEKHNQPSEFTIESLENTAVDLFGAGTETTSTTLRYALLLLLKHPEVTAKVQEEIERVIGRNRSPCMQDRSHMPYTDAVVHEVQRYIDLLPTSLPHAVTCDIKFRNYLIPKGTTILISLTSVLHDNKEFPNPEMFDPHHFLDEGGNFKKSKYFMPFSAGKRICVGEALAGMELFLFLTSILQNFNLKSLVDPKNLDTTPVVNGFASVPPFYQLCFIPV
# How it was run: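 A luminogenic readout tracked human CYP2C9 (10nM) converting deoxyluciferin (100uM, at KM) in 25mM KPO4 during 60 min at 37C with regenerated NADPH. Values normalized to 57uM sulphaphenazole as complete inhibition.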
# [4] = molecular target: Cytochrome P450 2C19 (Homo sapiens) (UniProt P33261); test: qHTS Assay for Inhibitors and Substrates of Cytochrome P450 2C19 (AID 899); further: nearly all actives have a fitted effect of over 60% in size; further: potency means the concentration at half of the fitted maximal effect
# Sequence of Cytochrome P450 2C19 (Homo sapiens) (P33261 whole entry, looked up): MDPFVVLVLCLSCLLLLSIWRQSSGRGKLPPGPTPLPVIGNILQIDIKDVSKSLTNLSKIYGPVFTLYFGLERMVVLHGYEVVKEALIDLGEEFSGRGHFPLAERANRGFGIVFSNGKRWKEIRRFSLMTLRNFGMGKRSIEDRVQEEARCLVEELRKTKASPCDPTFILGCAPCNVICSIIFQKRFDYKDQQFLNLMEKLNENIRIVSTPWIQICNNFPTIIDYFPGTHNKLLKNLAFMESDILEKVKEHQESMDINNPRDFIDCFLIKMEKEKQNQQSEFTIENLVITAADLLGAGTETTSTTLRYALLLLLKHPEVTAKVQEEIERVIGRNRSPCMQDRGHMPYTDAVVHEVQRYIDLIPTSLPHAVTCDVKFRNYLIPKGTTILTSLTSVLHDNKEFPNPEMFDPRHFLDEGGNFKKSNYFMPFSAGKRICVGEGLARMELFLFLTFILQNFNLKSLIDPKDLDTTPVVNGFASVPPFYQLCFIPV
# How it was run: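 NADPH-dependent conversion of Luciferin-H EGE (10uM, at KM) by 5nM enzyme in 50mM KPO4, 60 min at 37C following 10 min compound preincubation. Stopped with luciferin detection buffer; luminescence read after 20 min.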
# [5] = molecular target: Guanine nucleotide-binding protein G(i) subunit alpha-1 (Homo sapiens) (UniProt P63096); test: qHTS Assay for Inhibitors of RGS12 GoLoco Motif Activity (Green Fluorophore) (AID 879);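 further: negative values mean loss of peptide binding seen as reduced polarization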
# Sequence of Guanine nucleotide-binding protein G(i) subunit alpha-1 (Homo sapiens) (P63096 whole entry, looked up): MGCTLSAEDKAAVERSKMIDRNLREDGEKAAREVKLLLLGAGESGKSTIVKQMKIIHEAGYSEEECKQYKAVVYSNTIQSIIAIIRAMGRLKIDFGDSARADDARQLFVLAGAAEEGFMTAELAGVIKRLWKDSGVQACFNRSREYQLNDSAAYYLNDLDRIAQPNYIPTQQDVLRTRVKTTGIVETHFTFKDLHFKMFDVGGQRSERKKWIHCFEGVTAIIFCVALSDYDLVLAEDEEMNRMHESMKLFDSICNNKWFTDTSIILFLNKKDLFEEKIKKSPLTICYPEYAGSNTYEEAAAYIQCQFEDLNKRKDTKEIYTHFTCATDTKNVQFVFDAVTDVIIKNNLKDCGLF
# How it was run: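 Fluorescence polarization assay: 50 nM Gαi1 with 10 nM FITC-labeled RGS12 GoLoco peptide in 10 mM Tris pH 7.5, 150 mM NaCl, 0.1 mM GDP, 0.05% NP40, 10 min at room temperature with compound.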
# [6] = qHTS Assay for Identification of Small Molecule Agonists for Thrombopoietin (TPO) Signaling Pathway (AID 917)
# How it was run: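 Luminescence from a Glycoprotein IIb promoter–driven luciferase reporter served as read-out in murine Ba/F3 cells carrying the human TPO receptor. Cells, deprived of IL-3 overnight, received compounds with 26 pM TPO and were incubated 24 hrs at 37 C.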
# [7] = molecular target: Muscarinic acetylcholine receptor M1 (Rattus norvegicus) (UniProt P08482); test: qHTS Assay for Antagonists of Acetylcholine Muscarinic M1 Receptor: Kinetic Measurement of Intracellular Calcium Response (AID 943); further: nearly all actives have a fitted effect of over 75% in size
# Sequence of Muscarinic acetylcholine receptor M1 (Rattus norvegicus) (P08482 whole entry, looked up): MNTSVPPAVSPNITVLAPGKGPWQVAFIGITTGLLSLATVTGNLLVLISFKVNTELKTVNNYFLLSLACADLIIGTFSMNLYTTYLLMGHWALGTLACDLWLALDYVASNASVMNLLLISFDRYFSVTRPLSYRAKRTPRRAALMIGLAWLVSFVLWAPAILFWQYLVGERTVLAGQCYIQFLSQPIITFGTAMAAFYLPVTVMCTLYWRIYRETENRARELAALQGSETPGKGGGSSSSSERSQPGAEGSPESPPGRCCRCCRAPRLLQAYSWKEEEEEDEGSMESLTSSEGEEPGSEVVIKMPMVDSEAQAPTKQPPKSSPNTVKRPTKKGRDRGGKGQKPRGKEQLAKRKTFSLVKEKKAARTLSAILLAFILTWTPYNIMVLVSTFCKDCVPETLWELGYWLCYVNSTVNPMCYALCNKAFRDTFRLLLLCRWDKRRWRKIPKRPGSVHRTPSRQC
# How it was run: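 CHO cells expressing rat M1 receptor, Fluo-4 loaded, preincubated 10 min with compound, then stimulated with EC80 carbachol (100 nM final). Kinetic calcium fluorescence over 4 min; response taken as peak over basal signal.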
# [8] = molecular target: Muscarinic acetylcholine receptor M1 (Rattus norvegicus) (UniProt P08482); test: qHTS Assay for Antagonists of Acetylcholine Muscarinic M1 Receptor: Measurement of IP-One Response (AID 944); further: nearly all actives have a fitted effect of over 75% in size
# How it was run: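 CHO cells stably expressing rat M1, pretreated 10 min with compound, then stimulated 30 min with carbachol at EC80 (200 nM) in LiCl-containing buffer pH 7.4; IP1 accumulation read by HTRF competition (665/620 nm).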
# [9] = molecular target: Pyruvate kinase (Leishmania mexicana) (UniProt Q27686); test: qHTS Validation Assay for Inhibitors of Leishmania Mexicana Pyruvate Kinase (AID 945)
# Sequence of Pyruvate kinase (Leishmania mexicana) (Q27686 2-499 E452W): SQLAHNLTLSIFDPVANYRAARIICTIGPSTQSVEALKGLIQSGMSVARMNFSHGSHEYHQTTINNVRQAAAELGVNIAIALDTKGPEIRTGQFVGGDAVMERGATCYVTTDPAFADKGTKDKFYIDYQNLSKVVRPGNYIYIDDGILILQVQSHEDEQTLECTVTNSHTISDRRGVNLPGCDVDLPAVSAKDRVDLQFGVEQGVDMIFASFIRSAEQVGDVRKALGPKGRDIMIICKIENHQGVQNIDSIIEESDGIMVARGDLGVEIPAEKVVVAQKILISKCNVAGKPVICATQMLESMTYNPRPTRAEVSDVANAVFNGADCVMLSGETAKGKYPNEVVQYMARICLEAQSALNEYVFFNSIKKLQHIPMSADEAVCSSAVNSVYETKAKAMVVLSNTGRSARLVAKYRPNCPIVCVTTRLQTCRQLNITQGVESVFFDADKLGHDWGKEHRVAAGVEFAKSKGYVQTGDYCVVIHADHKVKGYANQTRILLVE
# How it was run: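 LmPYK E451W 0.2 nM; 0.5 mM PEP, 0.1 mM ADP, 7 mM MgCl2, 50 mM KCl, imidazole pH 7.2, 0.01% Tween 20, 0.05% BSA; 1 h RT; PKLight luminescence; DMSO-normalized.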
# [10] = molecular target: Pyruvate kinase PKM (Homo sapiens) (UniProt P14618); test: qHTS Assay for Activators of Human Muscle Pyruvate Kinase (AID 954; active means well fitted curve in the direction sought with a large enough effect, not every such curve was filed as active)
# Sequence of Pyruvate kinase PKM (Homo sapiens) (P14618 whole entry, looked up): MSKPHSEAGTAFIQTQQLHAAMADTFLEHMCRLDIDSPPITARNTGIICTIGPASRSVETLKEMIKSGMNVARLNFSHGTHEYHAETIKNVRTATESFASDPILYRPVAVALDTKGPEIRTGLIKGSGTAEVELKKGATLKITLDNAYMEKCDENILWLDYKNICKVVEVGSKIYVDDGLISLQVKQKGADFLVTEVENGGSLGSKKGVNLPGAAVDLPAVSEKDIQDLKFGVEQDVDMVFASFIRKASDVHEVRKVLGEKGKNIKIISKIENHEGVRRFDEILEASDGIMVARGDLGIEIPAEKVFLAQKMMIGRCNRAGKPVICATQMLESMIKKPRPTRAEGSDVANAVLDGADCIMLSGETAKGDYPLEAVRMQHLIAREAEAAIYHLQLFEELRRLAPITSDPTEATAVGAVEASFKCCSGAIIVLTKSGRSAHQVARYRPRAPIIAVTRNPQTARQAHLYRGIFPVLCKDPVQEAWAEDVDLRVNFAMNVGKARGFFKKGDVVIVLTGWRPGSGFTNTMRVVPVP
# How it was run: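 Purified human PKM2 (0.1 nM) with 0.5 mM PEP (Km) and 0.1 mM ADP in 50 mM imidazole pH 7.2, KCl, MgCl2, 1 h at room temperature; ATP formed read by coupled luciferase luminescence. Normalized to no-enzyme/110 uM thiadiazolimine inhibition; 0.3 nM enzyme column for activation.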
# [11] = molecular target: Alpha-galactosidase A (Homo sapiens) (UniProt P06280); test: Counterscreen for Glucocerebrosidase Inhibitors: qHTS Assay for Human alpha-Galactosidase at pH 4.5 (AID 992)
# Sequence of Alpha-galactosidase A (Homo sapiens) (P06280 whole entry, looked up): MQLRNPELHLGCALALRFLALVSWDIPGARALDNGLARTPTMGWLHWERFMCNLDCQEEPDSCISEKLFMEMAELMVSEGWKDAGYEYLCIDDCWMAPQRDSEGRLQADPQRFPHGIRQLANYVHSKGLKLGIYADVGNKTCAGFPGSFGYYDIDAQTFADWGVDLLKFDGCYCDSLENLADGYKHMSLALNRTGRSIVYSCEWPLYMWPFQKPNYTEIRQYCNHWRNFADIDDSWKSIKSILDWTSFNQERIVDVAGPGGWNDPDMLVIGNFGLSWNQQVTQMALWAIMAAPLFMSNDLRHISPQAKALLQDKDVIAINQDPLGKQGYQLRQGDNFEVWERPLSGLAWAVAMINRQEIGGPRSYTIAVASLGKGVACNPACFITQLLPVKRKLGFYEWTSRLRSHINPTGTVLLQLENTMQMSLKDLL
# How it was run: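 Human enzyme (2 nM) with 80 uM 4-methylumbelliferyl alpha-D-galactopyranoside in 50 mM citric acid, 0.005% Tween-20, pH 4.5, 20 min at room temperature. Compounds 0.7 nM–77 uM; fluorescence Ex 365/Em 440 after pH 10 stop; AC50 from Hill fits.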
# [12] = molecular target: alpha-glucosidase (Oryza sativa, rice) (UniProt Q653V4); test: Counterscreen for Glucocerebrosidase Inhibitors: qHTS Assay for Rice alpha-Glucosidase at pH 5.0 (AID 997)
# How it was run: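 Rice alpha-glucosidase (4 nM final) with 400 uM 4-methylumbelliferyl-alpha-D-glucopyranoside in citrate buffer pH 5.0, 20 min at room temperature, stopped at pH 10; fluorescence 365/440 nm, compounds 0.7 nM–77 uM, AC50 from Hill fits.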
# [13] = qHTS Assay for Identifying Gametocytocidal Compounds (AID 743244); further: potency means the concentration at half of the fitted maximal effect; conditions: P. falciparum 3D7 stage III-V gametocytes, alamarBlue, 72 h; max response: stronger effect = lower value
# How it was run: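 Using 20,000 stage III–V 3D7 gametocytes per well, compounds were incubated 72 h under 37 °C/5% CO2. Viability was then assessed by 24 h alamarBlue reduction, measured fluorometrically at 525/598 nm.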
# [14] = qHTS profiling for inhibitors of Plasmodium falciparum (3D7) proliferation (AID 743322);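 further: infected erythrocytes exposed to compound for 72 h before lysis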; conditions: P. falciparum 3D7 proliferation; at 9.63 µM (top of the series)
# How it was run: (§1)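 Erythrocytes infected with P. falciparum (0.3% parasitemia, 2.5% hematocrit) incubated with compounds 72 h at 37 C, 5% CO2. Lysis with saponin/Triton buffer containing SYBR Green I, overnight at room temperature in the dark; DNA fluorescence (485/535 nm) normalised to 0.29 uM artemisinin and DMSO.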
# [15] = qHTS profiling for inhibitors of Plasmodium falciparum (DD2) proliferation (AID 743323; call rule not given here); conditions: lower = more inhibition; at 9.63 µM (top of the series)
# How it was run: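 P. falciparum Dd2-infected erythrocytes (0.3% parasitemia, 2.5% hematocrit) exposed 72 h at 37 C, 5% CO2. Lysis with SYBR Green, overnight at room temperature, fluorescence 485/535 nm; normalized to 0.29 uM artemisinin and DMSO.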
# [16] = qHTS profiling for inhibitors of Plasmodium falciparum (HB3) proliferation (AID 743324); conditions: Plasmodium falciparum HB3 blood-stage proliferation; at 9.63 µM (top of the series)
# How it was run: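 P. falciparum HB3 grown in erythrocytes (0.3% parasitemia, 2.5% hematocrit final) with compound for 72 h at 37 C, 5% CO2. Parasite DNA detected by SYBR Green after saponin/triton lysis overnight; normalized to 0.29 uM artemisinin and DMSO.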
# [17] = qHTS profiling of the MIPE4 collection as inhibitors of Plasmodium falciparum (3D7) proliferation (AID 743344; call rule not given here); conditions: P. falciparum 3D7 in erythrocytes, SYBR Green DNA fluorescence, 72 h; at 9.64 µM (top of the series)
# How it was run: as §1
# [18] = qHTS profiling of the MIPE4 collection as inhibitors of Plasmodium falciparum (DD2) proliferation (AID 743345; call rule not given here); conditions: P. falciparum Dd2 in erythrocytes, SYBR Green DNA, 72 h; at 9.64 µM (top of the series)
# How it was run: as §1
# [19] = qHTS profiling of the MIPE4 collection as inhibitors of Plasmodium falciparum (DD2) proliferation (Rep 2) (AID 743346; call rule not given here); conditions: P. falciparum Dd2 in erythrocytes, SYBR Green DNA, 72 h; at 9.64 µM (top of the series)
# How it was run: as §1
# [20] = qHTS profiling of the MIPE4 collection as inhibitors of Plasmodium falciparum (HB3) proliferation (AID 743347; call rule not given here); conditions: P. falciparum HB3 in erythrocytes, SYBR Green DNA, 72 h; at 9.64 µM (top of the series)
# How it was run: as §1
structure (smiles),measurement,setting,value
Cc1ccc2c(c1)c1c3n2CCN[C@H]3CCC1,outcome,[1],inactive
CS(=O)(=O)Nc1cccc(-c2nc(Nc3ccccc3)c3ccccc3n2)c1,Potency,[2],inactive
CC(=O)[C@@H]1CC[C@@H]2[C@@H]3C[C@H](C)C4=CC(=O)CC[C@@]4(C)[C@H]3[C@H](O)C[C@]21C,Potency,[3],398 nM (active)
Nc1ccn([C@@H]2CC[C@H](CO)O2)c(=O)n1,Potency,[3],inactive
COc1cc2cc3c4cc(OC)c(OC)cc4cc[n+]3c(C)c2cc1OC,Potency,[2],inactive
N#Cc1cccc(-c2cncnc2-n2ccnc2)c1,Potency,[2],inactive
CS(=O)(=O)Nc1cccc(-c2nc(Nc3ccc(F)cc3)c3ccccc3n2)c1,Potency,[4],7.94 µM (active)
same,Potency,[2],inactive
CCOC(=O)C1=C(C)NC(C)=C(C(=O)OC)[C@@H]1c1cccc([N+](=O)[O-])c1,Potency,[3],316 nM (active)
same,Potency,[4],0.126 µM (active)
CC(=C(CCOP(=O)(O)O)SC(=O)c1ccccc1)N(C=O)Cc1cnc(C)nc1N,Potency,[2],inactive
Cc1onc(-c2c(Cl)cccc2Cl)c1C(=O)N[C@H]1C(=O)N2[C@H]1SC(C)(C)[C@H]2C(=O)O,Potency,[3],inactive
same,Potency,[4],inactive
CC(=O)/C(C)=N\O,outcome,[5],inactive
same,outcome,[6],inactive
same,outcome,[7],inactive
same,outcome,[8],inactive
same,outcome,[9],inactive
same,outcome,[10],inactive
same,outcome,[11],inactive
same,outcome,[12],inactive
same,outcome,[1],inactive
O=C(/C=C\c1ccc(O)c(O)c1)O[C@@H]1C[C@](O)(C(=O)O)C[C@@H](O)[C@@H]1O,Potency,[3],inactive
COc1ccc([C@@H]2CC(=O)c3c(O)cc(O)cc3O2)cc1O,Potency,[4],5.01 µM (active) and 7.94 µM (active)
same,outcome,[1],inactive
O[C@H](c1cc(C(F)(F)F)nc2c(C(F)(F)F)cccc12)[C@H]1CCCCN1,Potency,[13],89.4 nM (active)
same,remaining parasite growth % (stronger effect = lower value),[14],-0.0865%
same,"activity, percent of control",[15],1.34%
same,"remaining proliferation (% of control), lower = more inhibition",[16],0.677%
same,"parasite growth, % of DMSO control",[17],8.08%
same,"parasite growth remaining, % of DMSO control (lower = more inhibition)",[18],8.4%
same,"parasite growth, % of control (lower = inhibition)",[19],18.7%
same,"growth, % of control",[20],4.87%
CO[C@@H]1C=CO[C@]2(C)Oc3c(C)c(O)c4c(O)c(c(C=NN5CCN(C)CC5)c(O)c4c3C2=O)NC(=O)C(C)=CC=C[C@H](C)[C@H](O)[C@H](C)[C@H](O)[C@H](C)[C@H](OC(C)=O)[C@H]1C,remaining parasite growth % (stronger effect = lower value),[14],5.75%
same,"activity, percent of control",[15],4.21%
same,"parasite growth, % of DMSO control",[17],5.98%
same,"parasite growth remaining, % of DMSO control (lower = more inhibition)",[18],11.9%
same,"parasite growth, % of control (lower = inhibition)",[19],22.5%
same,"growth, % of control",[20],5.71%
Fc1ccc(Nc2nc(-c3cccnc3)nc3ccccc23)cc1,Potency,[2],inactive
C[C@@H](C(=O)O)c1ccc(N2Cc3ccccc3C2=O)cc1,Potency,[3],inactive
C#C[C@]1(O)CC[C@@H]2[C@H]3CCC4=CCCC[C@@H]4[C@@H]3CC[C@@]21C,Potency,[4],3.98 µM (active)
